Compound activity as filed in PubChem BioAssay.
Rows were chosen to be rich in hits. Some 0.56% of all compounds tested hit in one or more screens of this group.
KinaseGlo FLuc – Counterscreen for Luciferase (Kinase-Glo TM) Inhibition; Luciferin 4-monooxygenase (Photuris pensylvanica), Q27757; Kinase-Glo luciferase, ATP luminescence, 8 min; Potency, µM (top dose mostly 38.3 µM), for inactives: at the highest dose activity change, negative = inhibition, usual class: inhibitors; hit rate 0.28% among 200,000; also: potency is read from the fitted curve at half-maximal effect; % is scaled to controls: 0 for no effect and ±100 for the full control effect; nearly all actives have a fitted effect of over 60% in size
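Light output from Kinase-Glo luciferase with luciferin and 10 uM ATP in 50 mM imidazole pH 7.2, KCl, MgCl2, Tween 20, BSA; compound pin-delivered, 8-min ambient incubation, then luminescence read.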
PKM2 act – qHTS Assay for Activators of Human Muscle isoform 2 Pyruvate Kinase | Pyruvate kinase PKM (Homo sapiens), P14618 | purified PKM2, Kinase-Glo ATP luminescence, activation; response scale: 0% is enzyme alone, no compound | Potency, µM (highest dose often 57.5 µM), without a hit: at the highest dose activation, hits mostly activators | hit rate 0.34% among 260,000 | AID 1631, 2009; also: potency is read from the fitted curve at half-maximal effect; % is scaled to controls: 0 for no effect and ±100 for the full control effect; nearly all actives have a fitted effect of over 55% in size
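ATP formation by purified human PK-M2, quantified via coupled luciferase luminescence after 1 h at room temperature with 0.1 mM ADP and 0.5 mM PEP final.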
CBFb-RUNX1 inh – qHTS Assay for Compounds Blocking the Interaction Between CBF-beta and RUNX1 for the Treatment of Acute Myeloid Leukemia; Runt-related transcription factor 1 (Homo sapiens) + Core-binding factor subunit beta …; AlphaScreen CBFb-His/RUNX1-biotin binding, biochemical; Potency, µM (titrated, usually from 59.8 µM), for inactives: top-dose activity, negative = inhibition, hits mostly inhibitors; 230,000 tested, under 10 active; AID 1477, 2009; also: % of control where 0% means no effect
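Room-temperature protein-protein interaction test with 30 nM each of His-tagged CBF-beta and biotinylated RUNX1, 15 min with compound, then 90 min with nickel plus streptavidin beads. Signal read in AlphaScreen mode.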
Tb PFK inh – qHTS Assay to Find Inhibitors of T. brucei phosphofructokinase; T. brucei PFK, ADP-Glo luminescence; Potency, µM (highest dose often 57.5 µM), inactives show at the highest dose activity, negative = inhibition, most hits filed as inhibitors; hit rate 0.17% among 330,000;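 also: potency is read from the fitted curve at half-maximal effect; 0% = uninhibited 1x PFK enzyme wells and -100% = no-enzyme wells; nearly all actives have a fitted effect of over 60% in size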
Target sequence (O15648 whole entry, looked up): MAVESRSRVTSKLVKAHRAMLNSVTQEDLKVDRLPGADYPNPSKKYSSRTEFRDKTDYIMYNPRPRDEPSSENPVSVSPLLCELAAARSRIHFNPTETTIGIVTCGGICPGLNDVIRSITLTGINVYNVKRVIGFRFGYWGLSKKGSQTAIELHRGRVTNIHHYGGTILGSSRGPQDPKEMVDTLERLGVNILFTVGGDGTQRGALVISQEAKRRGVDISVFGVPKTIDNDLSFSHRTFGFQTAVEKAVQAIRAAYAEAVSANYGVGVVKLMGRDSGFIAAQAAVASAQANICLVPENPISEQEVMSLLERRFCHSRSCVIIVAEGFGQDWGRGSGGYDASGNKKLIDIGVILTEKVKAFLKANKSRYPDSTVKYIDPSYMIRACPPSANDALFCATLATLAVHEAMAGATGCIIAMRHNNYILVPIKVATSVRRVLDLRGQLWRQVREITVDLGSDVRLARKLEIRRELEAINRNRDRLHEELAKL
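Luminescent ADP detection (ADP-Glo, two-step: ATP depletion then ADP-to-ATP conversion for luciferase) reported PFK activity after 45 min room-temperature reaction of 1.25 nM enzyme with 0.5 mM F6P and 0.1 mM ATP at pH 8.0.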
GALK inhibitor – qHTS Assay for Inhibitors of Human Galactokinase (GALK); P51570; Purified GALK, Kinase-Glo residual ATP luminescence; Potency, µM (top dose mostly 57.5 µM), for the others: top-dose activity change, negative = inhibition, most hits filed as inhibitors; hit rate 0.007% among 270,000; also: potency is read from the fitted curve at half-maximal effect; % is scaled to controls: 0 for no effect and ±100 for the full control effect
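Quantitative HTS: GALK 5 nM, ATP 35 uM, galactose 100 uM, 1 h room temperature, then luciferase-based ATP detection.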
Numbers without * were called inactive; ? = inconclusive; . = not tested or not shown; ! = repeats disagree; [ ] = remark or other dose. Calls follow the shape of the dose curve; as a rule, active = well fitted curve in the direction sought with a large enough effect; inconclusive = small, poorly fitted or top-dose-only effect, or another doubt; inactive = no such curve, though single readings can be large; an effect the other way counts as inactive or inconclusive.

SMILES | KinaseGlo FLuc | PKM2 act | CBFb-RUNX1 inh | Tb PFK inh | GALK inhibitor
COCC(=O)N1CCc2nc(-c3ccc(OC)cc3C)c3c(c2C1)CO[C@@H](c1ccccc1)C3 | -2.4%[7.66 µM] | -8.0%[11.5 µM] | 0.9%[13.1 µM] | . | .
CCCCNC(=O)Nc1ccnn1C1CCCCC1 | -0.6% | 3.98µM* | 3.8% | 3.4% | 0.2%
O=C(Nc1nncs1)c1cc2c(s1)CCC2 | -4.2% | -11.4% | 4.3% | -0.3% | 12.9%
N=C1/C(=C\c2coc3ccc(O)cc3c2=O)C(=O)N=C2SC=CN12 | . | 28.2µM* | -8.1% | 1.0% | .
Cc1occc1C(=O)Nc1ccc2c(c1)CCC2 | 12.6µM* | -35.4% | 6.6% | -4.1% | 4.7%
O=C(CSc1nc2[nH]ncc2c(=O)n1-c1ccccc1Br)NCc1ccccc1Cl | -0.2% | 7.0% | -7.8% | 3.1% | 0.3%
Cc1ccccc1NC(=O)c1ccc(S(=O)(=O)N2CCCC2)cc1 | . | 2.3% | . | 1.1% | 0.2%
Cc1c(C(=O)OCC2CCCO2)[nH]c2c1C(=O)CC(c1ccco1)C2 (stereo not given) | -2.3% | 20µM* | . | ? | -2.6%
O=[N+]([O-])c1ccccc1OCCCn1cnc2ccccc21 | -0.1% | 17.8µM* | -3.2% | -2.8% | -1.5%
O=c1[nH]nc(-c2ccccc2)c2ccccc12 | . | -0.8% | 3.0% | 2.5% | 0.6%
Cn1cccc1C(=O)Nc1nc(-c2ccccn2)cs1 | 11.2µM* | -9.6% | -23.5% | -0.4% | 0.0%
Fc1ccccc1Cn1nnc2c(NCCc3ccccn3)ncnc21 | 1.8% | 12.6µM* | 2.2% | -0.8% | -2.6%
c1ccc2c(c1)Cc1cc3cc4c(cc3nc1-2)OCO4 | 2.82µM* | -83.4% | -26.5% | . | .
CCCCc1nc2c(c3c1C[C@H](C)OC3)CN(C(=O)COC)CC2 | -5.2%[7.66 µM] | -12.1%[11.5 µM] | -2.8%[13.1 µM] | . | .
Cc1nn(CCC(=O)N2CCN(S(=O)(=O)c3ccccc3)CC2)c(C)c1C | . | 11.2µM* | . | 1.2% | 4.2%
C=CCn1c(SCC(N)=O)nc2scc(-c3ccc(C)o3)c2c1=O | 5.5% | 31.6µM* | 11.1% | -6.6% | 4.5%
COc1ccc(-n2c(SCC(=O)NCC3CCCO3)nc3ccccc32)cc1 (stereo not given) | 9.3% | 2.4% | -2.1% | 1.4% | 2.0%
O=[N+]([O-])c1ccc(NCCNS(=O)(=O)c2ccccc2)c(C(F)(F)F)c1 | 1.3% | 28.2µM* | 0.9% | 1.0% | -2.2%
CN(/N=C/c1cccs1)c1cc(=O)n(C)c(=O)[nH]1 | 0.6% | 18.0% | -14.4% | -0.5% | -1.4%
CCOC(=S)SCC(=O)Nc1nc(C)c(C)s1 | . | -0.9% | 6.9% | -16.2% | 4.8%
O=C1C=CC(=O)C2=C1C1c3ccccc3C2c2ccccc21 | -3.5% | -49.0% | -13.8% | . | .
Cc1cc(O)c(C)c2sc(N)nc12 | . | . | 7.1% | . | .
O=C(NCCc1c[nH]c2ccccc12)c1ccccc1O | . | . | -1.6% | . | .
CCOc1cc(C(=O)NCCN2C(=O)S/C(=C\c3cccnc3)C2=O)cc(OCC)c1OCC | -0.2% | 17.8µM* | 3.0% | -3.5% | 1.1%
O=C1C2=CC[C@@H]3C(=O)N(c4ccc(F)cc4F)C(=O)[C@H]3[C@H]2[C@H](O)[C@H]2O[C@H]12 | . | . | -17.1%[13.1 µM] | . | .
SMILES | KinaseGlo FLuc | PKM2 act | CBFb-RUNX1 inh | Tb PFK inh | GALK inhibitor
COc1ccc(C)cc1S(=O)(=O)Nc1ccc(F)c(Cl)c1 | -5.8% | -7.6% | 8.9% | -13.4% | -3.7%
O=Nc1c2cc(-c3ccccc3)[nH]nc-2c2ccccc12 | 2.24µM* | -30.6% | 3.9% | -2.0% | 15.4%
CN1CCN(C(=O)c2cc(COc3c(F)cccc3F)on2)CC1c1ccccc1 (stereo not given) | -1.4% | 17.8µM* | 0.6% | -6.7% | -0.2%
O=C(Nc1ccccc1)Nc1ccc2ocnc2c1 | 11.2µM* | -27.5% | -11.7% | -8.7% | 9.6%
O=C(O)C1C2C=CC(O2)C1C(=O)Nc1ccc(S(=O)(=O)Nc2ccccc2)cc1 (stereo not given) | 0.4% | 28.2µM* | 7.5% | -29.0% | 0.0%
O=C(CCS(=O)(=O)c1ccc(Br)cc1)NCCc1ccccc1 | . | . | . | -18.6% | .
COc1ccc(-n2ccc(=O)c3c2CCCC3=O)cc1 | -0.1% | 28.2µM* | 7.3% | -5.1% | 4.5%
CCCCCCCCCCC(C)=O | . | . | 1.5% | . | .
Cc1ccc(S(=O)(=O)NCCNc2ccc([N+](=O)[O-])cc2C(F)(F)F)cc1 | -0.4% | ? | 5.6% | -2.6% | -1.4%
C[C@@H]1O[C@H](O[C@@H]2C(O)[C@H](O)[C@@H](CO)O[C@H]2Oc2cc(O)c3c(=O)cc(-c4ccc(O)cc4)oc3c2)[C@H](O)[C@H](O)[C@H]1O (stereo not given in full) | . | . | 19.1% | . | .
Cc1c([N+](=O)[O-])c(C(=O)Nc2ccc3c(c2)OCCO3)nn1C | 12.6µM* | -28.6% | 1.3% | ? | 4.6%
Cc1noc(-c2ccc(CSCCC(=O)O)cc2)c1NC(=O)OC(C)c1ccccc1Cl (stereo not given) | . | . | 18.0% | . | .
c1c2c(cc3sc(N4CCCCC4)nc13)OCO2 | 12.6µM* | -29.8% | -10.5% | -5.9% | 4.6%
Cc1ccc(CN(C)C(=O)C2CCCN2C(=O)c2cccs2)o1 (stereo not given) | 6.2% | 14.1µM* | 15.6% | 5.8% | 3.2%
Cc1ccc(NS(=O)(=O)c2c(C)nc3sccn3c2=O)cc1C | . | 4.47µM* | . | 3.1% | .
